An excerpt weighted towards active compounds, which were near 3.6% of everything screened.
aSyn yeast inh = rescues yeast growth from alpha-synuclein toxicity. Yeast expressing alpha-synuclein, growth rescue, BacTiter-Glo, 24 h. Potency, µM (top dose mostly 46.1 µM), inactives show top-dose growth rescue (activation), usual class: activators. actives 0.14% (n = 370,000). AID 652106; note: % of control where 0% means no effect; nearly all actives have a fitted effect of over 65% in size
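Readout is rescue of growth in alpha-synuclein-expressing yeast, so inhibitors of toxicity appear as activators. Growth after 24 hr at 30 deg C in galactose medium is quantified by luminescence.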
ClpP mod = qHTS Assay for Activators of ClpP. ATP-dependent Clp protease proteolytic subunit (Bacillus subtilis (strain 168)), P80244. purified B. subtilis ClpP, FRET peptide cleavage, 20 min. Potency, µM (top dose mostly 57.5 µM), for the others: at the highest dose activity change, negative = active. actives 1.9% (n = 340,000). AID 651965, 2013; active = well fitted falling curve with a large enough effect; inconclusive = small, poorly fitted or top-dose-only effect; inactive = no such curve, though single readings can be large or run the other way; note: the source files actives as falling curves though it sought activators and does not explain the sign; nearly all actives have a fitted effect of over 65% in size
Target sequence (P80244 whole entry, looked up): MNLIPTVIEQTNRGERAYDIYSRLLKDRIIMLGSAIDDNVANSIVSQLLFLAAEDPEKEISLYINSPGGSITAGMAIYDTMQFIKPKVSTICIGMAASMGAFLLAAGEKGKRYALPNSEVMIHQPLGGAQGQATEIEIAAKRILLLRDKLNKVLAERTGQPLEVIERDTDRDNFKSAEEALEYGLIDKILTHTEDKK
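ClpP 10 microg/mL final, pH 8 Tris/KCl buffer with BSA, glycerol, Tween-20; compound pinned in; FRET-FV substrate; RT 20 min; Ex320/Em430; ΔFRET vs ADEP 5.8 microM, DMSO, no enzyme.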
Abeta yeast res = compounds reversing amyloid beta toxicity in yeast | yeast expressing A-beta42, growth rescue, OD600, 48 h; response scale: 0% DMSO, 100% iron-clioquinol control | Potency, µM (top dose mostly 46.1 µM), actives largely listed as activators | actives 0.063% (n = 410,000); note: nearly all actives have a fitted effect of over 55% in size
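Yeast A-beta toxicity model in growth medium with pinned compounds, 48 h at 30 C; growth read as absorbance at 600 nm. Normalized to FeCl3/clioquinol equimolar mix (positive) and DMSO (negative).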
TDP43 rescue = TDP-43 toxicity inhibition in yeast. Potency, µM (titrated, usually from 46.1 µM), without a hit: at the top dose growth rescue (activation), most hits filed as activators. AID 652104. actives 1.8% (n = 410,000). TDP-43 expressing yeast growth rescue, BacTiter-Glo, 24 h; note: % of control where 0% means no effect; nearly all actives have a fitted effect of over 50% in size
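Yeast expressing TDP-43 (pregrown in raffinose, seeded at OD600=0.02 in galactose medium) exposed to compounds 24 hr at 30 deg C. Growth read by BacTiter-Glo luminescence; rescue of toxicity appears as increased signal.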
MmCpn inh = blocks the Methanococcus maripaludis chaperonin Mm-Cpn | Potency, µM (series often up to 76.9 µM), for the others: at the highest dose activity, negative = inhibition, most hits filed as inhibitors | AID 504842 | purified Mm-Cpn ATPase, ADP Transcreener TR-FRET | actives 0.031% (n = 330,000); note: % is set by controls: 0 for no effect and ±100 for the full control effect; nearly all actives have a fitted effect of over 80% in size
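ATPase read-out: TR-FRET ADP immunoassay (anti-ADP Eu cryptate vs ADP-d2), ex 320 nm, em 590/665 nm; signal drops as ADP forms. Enzyme 25 nM, ATP 10 uM, 30 min at 37°C after 10 min compound preincubation.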
FUS suppressor = FUS proteinopathy suppression in yeast; Potency, µM (series often up to 76.6 µM), hits mostly activators; S. cerevisiae FUS-expressing, growth rescue, OD600, 24 h; AID 1347120; actives 0.24% (n = 390,000);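 note: plate controls were DMSO vehicle for no effect and reference control for full effect; nearly all actives have a fitted effect of over 55% in size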
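Yeast expressing FUS under galactose induction, OD 0.005 in 2% galactose medium; compounds in a dilution series, 24 h at 30C. Growth rescue by absorbance at 600 nm; CP55940 positive control, DMSO negative.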
Starred values were filed as active, the others as inactive; i = inactive; ? = inconclusive; nt = no result shown. Unless noted, calls come from the whole dose curve; as a rule, active = well fitted curve in the direction sought with a large enough effect; inconclusive = small, poorly fitted or top-dose-only effect, or another doubt; inactive = no such curve, though single readings can be large; an effect the other way counts as inactive or inconclusive. Potency is the fitted concentration of half-maximal effect.

SMILES	aSyn yeast inh	ClpP mod	Abeta yeast res	TDP43 rescue	MmCpn inh	FUS suppressor
CC(C)N(C(=O)[C@H]1CC(CC(=O)NCCC2=CCCCC2)C(=O)N2CCc3c([nH]c4ccccc34)[C@]12C)C(C)C (stereo not given in full)	?	0.0%	i	35.5µM*	0.4%	?
Fc1ccc(-c2n[nH]c(=S)n2N=Cc2ccc(OCc3ccccc3)cc2)cc1	nt	nt	nt	nt	nt	i
CCOCCn1c(COc2ccc(C)cc2)nc2ccccc21	-0.4%	1.3%	i	-6.3%	0.9%	nt
Cc1ccc(O)c(-c2cc(C(F)(F)F)[nH]n2)c1	2.8%	-15.0%	?	17.8µM*	-0.8%	i
O=C(Nc1ccc(Br)cc1F)c1sccc1-n1cccc1	-4.5%	2.4%	i	1.9%	-8.2%	i
CCOC(=O)Nc1cccc(Nc2ccccc2)c1	-15.4%	-5.7%	i	14.1µM*	-1.8%	i
CN1CCN(CCC(=O)Nc2ccc3c(c2)OCO3)CC1	-0.2%	0.0%	i	-0.2%	1.5%	i
Cc1ccc(C2C(C#N)=C(N)Oc3n[nH]c(-c4cccs4)c32)cc1 (stereo not given)	2.5%	-0.7%	i	16.3%	-1.1%	i
O=C(Nc1ccc(OC(F)(F)F)cc1)C1CCCN(S(=O)(=O)c2cccc3nonc23)C1 (stereo not given)	nt	0.4%	i	16.0%	nt	i
CSc1nnc(NC(=O)c2ccco2)s1	-9.7%	0.0%	i	-1.7%	-0.9%	i
Oc1ccc(Nc2nc(-c3cccnc3)cs2)cc1	-4.4%	-3.9%	i	-15.3%	-2.3%	i
CC1CCCCC1C(=O)N1CCC(Oc2cccnc2)CC1 (stereo not given)	nt	nt	nt	nt	nt	i
C[C@@]12C(=O)Nc3cc(Cl)ccc3C(=O)N1[C@H]1c3ccccc3OC[C@@H]1[C@@H]2c1ccccc1	-21.7%	-12.2%	i	-10.1%	-12.4%	i
Cc1ccc(OCc2occc2C(=O)O)cc1	4.9%	-1.6%	i	14.1µM*	nt	i
COc1ccc2c(c1)CCCN2C(=O)C1CCCN(S(=O)(=O)c2cccc3cccnc23)C1 (stereo not given)	nt	nt	nt	nt	nt	i
S=C1SCN(Cc2cccs2)CN1Cc1cccs1	14.6%	0.4%	i	11.2µM*	nt	i
CC(C)CNC(=S)NC(=O)c1ccc(F)cc1	-3.5%	0.5%	i	14.1µM*	0.3%	nt
Cc1ccc(-c2nc3ccc([N+](=O)[O-])cc3[nH]2)cc1	1.1%	-0.1%	i	17.8µM*	-0.3%	i
COc1cc(C(Nc2ccc3c(c2)OCO3)C(=O)NC2CCCCC2)cc(OC)c1OC (stereo not given)	0.2%	-0.8%	i	-2.9%	-1.4%	17.8µM*
Cn1c(=N)n(CC(O)c2cccc3ccccc23)c2ccccc21 (stereo not given)	2.3%	8.91µM*	i	10.8%	1.7%	i
CC1=C(SCc2ccccc2)C(=O)c2ccccc2C1=O	-64.9%	nt	i	16.2%	nt	i
Cc1cc(C)c(S(=O)(=O)ON2C(=O)c3ccccc3C2=O)cc1C	-69.6%	8.91µM*	i	?	-7.7%	nt
N#CC1=C(O)C(c2ccccc2)n2c1nc(=O)c1ccccc12 (stereo not given)	3.5%	17.8µM*	i	9.3%	-1.6%	i
Cc1ccccc1CC(=O)NC1CCCc2ccccc21 (stereo not given)	7.4%	1.1%	i	18.3%	0.3%	i
O=C(/C=C/c1ccc(O)c(O)c1)OCCc1ccccc1	5.17µM*	-5.5%	i	15.8µM*	nt	i
Cc1ccc(SCc2ccc(C(=O)Nc3nccs3)o2)cc1	4.4%	-2.0%	?	12.6µM*	0.0%	i
Cc1ccc(OCc2ccc(-c3nc(C#N)c(NCc4ccccc4Cl)o3)o2)cc1	nt	25.1µM*	i	14.6%	nt	i
COC(=O)[C@]12C[C@H](CC(=O)NCCC(C)C)C(=O)N(Cc3ccc(Cl)cc3Cl)C1=C[C@H](C(C)C)O[C@@H]2C1CC1	nt	nt	nt	nt	nt	i

Screening data as filed in PubChem BioAssay.
